# In PubChem BioAssay (NCATS):
# Inconclusive results are not listed. A call without a number means that no potency is given here. Activity calls are given as the source filed them. Calls follow the shape of the dose curve; as a rule, active = well fitted inhibition curve with a large enough effect; inconclusive = small, poorly fitted or top-dose-only effect; inactive = flat fitted curve, though single readings scatter.
# Molecular target: Luciferin 4-monooxygenase (Photinus pyralis) (UniProt P08659)
# Assay: Biochemical firefly luciferase enzyme assay for NPC (AID 624030);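 also: purified P. pyralis luciferase at 10 nM with luciferin and ATP substrate; nearly all actives have a fitted effect of over 70% in size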
# Settings: purified P. pyralis luciferase, luminescence, 5 min; series mostly up to 58.6 µM
# Outline: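 Counter-screen for direct inhibition of the luciferase enzyme by approved-drug library compounds, run at 10 nM enzyme in 50 mM Tris acetate (final). Luminescence was read within 5 min of enzyme-buffer addition and normalized to PTC124 versus DMSO (0%).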
# Chain of Luciferin 4-monooxygenase (Photinus pyralis) (P08659 whole entry, looked up): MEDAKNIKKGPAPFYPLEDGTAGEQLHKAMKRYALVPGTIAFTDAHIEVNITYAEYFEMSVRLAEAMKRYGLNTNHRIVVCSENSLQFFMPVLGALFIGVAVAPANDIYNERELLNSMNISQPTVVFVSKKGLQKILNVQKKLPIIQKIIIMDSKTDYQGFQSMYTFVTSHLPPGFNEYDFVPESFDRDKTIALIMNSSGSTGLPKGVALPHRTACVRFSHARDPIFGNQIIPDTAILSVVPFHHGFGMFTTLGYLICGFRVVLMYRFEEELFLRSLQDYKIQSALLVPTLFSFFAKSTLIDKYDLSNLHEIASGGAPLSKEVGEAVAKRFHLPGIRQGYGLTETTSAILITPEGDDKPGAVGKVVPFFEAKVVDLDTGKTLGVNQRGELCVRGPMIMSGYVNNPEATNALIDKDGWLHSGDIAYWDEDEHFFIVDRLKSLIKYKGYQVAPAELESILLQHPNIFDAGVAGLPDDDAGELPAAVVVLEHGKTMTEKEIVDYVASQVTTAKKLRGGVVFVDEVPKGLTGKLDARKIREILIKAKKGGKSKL
row,SMILES,Potency
1,O=C(NN1CCCC1)NS(=O)(=O)c1ccc(Cl)cc1,inactive
2,CCCCCC(=O)O[C@]1(C(C)=O)CC[C@H]2[C@@H]3CCC4=CC(=O)CC[C@]4(C)[C@H]3CC[C@@]21C,inactive
3,OCc1cccnc1,inactive
4,COc1cc(C(=O)NC2CCCNC2)cc(OC)c1OC (stereo not drawn),inactive
5,O=C1NC2CCCCN2C12CCN(CCCN1c3ccccc3CCc3ccc(Cl)cc31)CC2 (stereo not drawn),inactive
6,CN1C(CSCC(F)(F)F)Nc2cc(Cl)c(S(N)(=O)=O)cc2S1(=O)=O (stereo not drawn),inactive
7,CN=C(N)NC(=O)Nc1c(C)cccc1C,inactive
8,O=C(CCCCC(=O)Nc1c(I)cc(I)c(C(=O)O)c1I)Nc1c(I)cc(I)c(C(=O)O)c1I,inactive
9,CN1CCC(N(Cc2cccs2)c2ccccc2)CC1,inactive
10,CCOC(=O)Cn1cccc1-c1nc(-c2ccc(OC)cc2)c(-c2ccc(OC)cc2)s1,inactive
11,CCN1CCN(c2cc(-c3ccc(F)cc3)c3c(n2)CCCCCC3)CC1,inactive
12,Nc1nnnn1-c1ccccc1,inactive
13,Nc1c[n+](N2CCOCC2)no1,inactive
14,C[N+]1(C)CCC(OC(=O)C(O)(c2ccccc2)C2CCCC2)C1 (stereo not drawn),inactive
15,CCCN(CCC)C(=O)C(CCC(=O)OCCCN1CCN(CCOC(=O)Cc2c(C)n(C(=O)c3ccc(Cl)cc3)c3ccc(OC)cc23)CC1)NC(=O)c1ccccc1 (stereo not drawn),inactive
16,Cc1cccc(C)c1NC(=O)c1cc(S(N)(=O)=O)c(Cl)cc1O,inactive
17,CC[N+]1(CC)CCC(=C(c2ccccc2)c2ccccc2)C1C (stereo not drawn),inactive
18,CN1C(=O)CC(C)(c2ccccc2)C1=O (stereo not drawn),inactive
